# Most compounds without a hit are left out; they make up all but 4.6% or so of the library.
# TRHR agonist = TRH receptor (human) agonism; TRHR cells, calcium flux fluo-8, FDSS agonist mode; AID 493084; activation, % at 2 µM; actives 0.18% (n = 360,000); also: 0% is about no effect
# Target sequence (P34981 whole entry, looked up): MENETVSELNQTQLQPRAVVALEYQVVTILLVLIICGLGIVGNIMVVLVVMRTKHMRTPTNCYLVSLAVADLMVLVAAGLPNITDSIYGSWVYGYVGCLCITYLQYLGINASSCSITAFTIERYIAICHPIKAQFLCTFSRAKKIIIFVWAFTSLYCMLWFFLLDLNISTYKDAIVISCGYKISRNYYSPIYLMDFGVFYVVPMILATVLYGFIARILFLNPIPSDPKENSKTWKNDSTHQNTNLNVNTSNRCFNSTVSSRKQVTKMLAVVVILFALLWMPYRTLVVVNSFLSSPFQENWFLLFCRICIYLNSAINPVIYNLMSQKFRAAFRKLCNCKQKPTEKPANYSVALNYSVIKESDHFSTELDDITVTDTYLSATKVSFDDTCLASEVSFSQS
#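 Fluo-8-loaded TRHR cells; 10 s baseline, compound added, kinetic Ca2+ fluorescence read 1/s, agonist mode.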
# D1 potentiator = potentiators of human D1 dopamine receptor | P21728 | HEK293 TREx D1 cells, calcium flux, dopamine EC20 potentiation | potentiation, % at 10 µM | actives 0.036% (n = 360,000); in the data active = potentiation above about 30%; also: 0% is about no effect
# D1 antagonist = blocks dopamine activation of the human D1 receptor; P21728; HEK293 TREx D1 cells, calcium flux, dopamine EC80; stronger effect = lower value; activity change, negative = inhibition, % at 10 µM; actives 3.2% (n = 360,000); in the data active = activity change below about -30%; also: % is scaled to controls: 0 for no effect and ±100 for the full control effect
#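 Compound effects on dopamine-evoked calcium signalling were measured in tetracycline-induced HEK293 Trex D1 cells. Dopamine at EC80 followed a 180 s compound pre-read, and fluorescence was tracked kinetically for 180 s more.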
# TRHR PAM = allosteric enhancers of human TRH receptor | AID 493056 | TRHR cells, fluo-8 calcium fluorescence, EC20 TRH enhancement | actives 0.66% (n = 360,000) | enhancement, % at 2 µM; in the data active = enhancement above about 30%; also: 0% is about no effect
#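 Enhancer read-out: after compound pinning and an initial kinetic agonist-mode read, an EC20 of TRH (10 nM final) was injected and fluo-8 calcium signal (Ex 480/Em 530) followed at 1 s/cycle for 100 cycles in TRHR-expressing cells.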
# D1 agonist = agonists of human D1 dopamine receptor; actives 1% (n = 360,000); P21728; HEK293 T-REx D1 cells, calcium flux, agonist mode; activation, % at 2 µM; also: 0% is about no effect
#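 Agonism was scored from calcium flux recorded over 180 s (1 read/s) after pintool compound addition, following a 10-cycle baseline. Cells were inducible force-coupled HEK293 TREx D1, plated overnight at 30 C and loaded with no-wash calcium dye.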
# Active calls of the source: *; ! = a repeat was not active. Rule as the data show it, unless noted: active = activation above about 30%; inactive = the rest.
SMILES,TRHR agonist,D1 potentiator,D1 antagonist,TRHR PAM,D1 agonist
COc1ccc(C)cc1S(=O)(=O)Nc1cccc(-c2cn3cccnc3n2)c1,0.2,-2.6,-4.1,30.9*,0.8
Cc1ccc(CS(=O)(=O)c2ccccc2-c2nnc(-c3ccc(Cl)cc3)o2)cc1,0.7,-6.1,-38.8*,-2.9,15.2
COc1ccc(OC)c(NC(=O)CCc2c(C)nc3c(c(C)nn3C(C)(C)C)c2C)c1,-0.3,-3.2,-41.6*,-0.2,-0.8
O=C(O)CN1C(=O)/C(=C\c2ccccc2OCc2ccc(Cl)cc2Cl)SC1=S,-2.9,-12.1,7.9,6.5,34.9*
Cn1c(=O)oc2cc(S(=O)(=O)Nc3ccccc3O)ccc21,0.8,-5.8,-40.0*!,-5.4,7.4
O=C(c1ccc2c(c1)N(Cc1ccc(Cl)cc1)C(=O)c1ccccc1S2(=O)=O)N1CCOCC1,0.3,-0.1,6.7,-6.1,1.7
CC1CCN(C(=O)CSc2nc3ccccc3nc2Cc2ccccc2)CC1,0.2,-1.4,7.1,2.5,9.1
COc1ccc(SCCN2CC[C@@H](O)CCC2=O)cc1,0.0,-3.9,-57.8*,0.7,-3.0
CC(Oc1cccc(Cl)c1)C(=O)Nc1ccccc1N1CCCC1 (centres undefined),-0.2,0.8,19.2,-5.2,4.1
O=C(COc1ccccc1C(=O)Nc1ccccc1)NCCc1ccccc1,0.6,-2.6,-13.3,4.8,9.7
CNCc1c(OCc2ccccc2)ccc2ccccc12,0.7,-20.1,-44.8*,3.0,25.3
Cc1oc(-c2cccc(Cl)c2)nc1CN1CCC(C(=O)NCc2ccc(F)cc2)CC1,0.0,-3.4,-17.2,3.3,54.2*
CCOC(=O)c1ccccc1NC(=O)N1CCN(Cc2cc(=O)n3nc(-c4ccccc4)sc3n2)CC1,-0.1,-1.8,-9.8,-4.4,2.5
COc1ccc(OC)c(/C=C/C(=O)Nc2ccc(C(=O)OCCC(C)C)cc2)c1,-2.5,0.7,18.2,-6.4,5.5
CCOC(=O)c1c(C)[nH]c(C(=O)N/N=C/c2ccc(Br)cc2)c1C,-1.5,-7.4,-40.4*,-5.0,3.0
CC(Oc1ccc(F)cc1)C(=O)Nc1ccc(S(=O)(=O)NC2=NCCCCC2)cc1 (centres undefined),3.5,-0.2,-6.0,5.5,32.6*
Cc1cc(C)cc(-n2nnc(-c3nc(-c4ccccc4F)no3)c2C)c1,-0.1,-1.6,-0.5,-0.7,0.8
Cc1ccccc1NC(=O)C(=O)NCCCN1CCCC1=O,-0.2,0.8,5.7,19.3,2.6
COc1ccc(CNC(=O)c2ccc3nc(CCc4ccccc4)oc3c2)cc1,1.9,-2.8,-3.1,1.9,53.1*
O=S(=O)(NC1CCCC(NS(=O)(=O)c2c(F)cccc2F)C1)c1ccc2c(c1)OCCO2 (centres undefined),2.8,-1.6,-5.8,9.5,0.1
CCc1ccc(/C=C/C(=O)c2ccc(S(=O)(=O)N(C)C)cc2)cc1,-0.3,0.0,-62.1*,-0.7,49.6*
Nc1ccc(S(=O)(=O)NC2=NCCCCC2)cc1N,1.7,-5.0,11.9,10.0,3.3
COc1ccc2oc(-c3ccccc3)c(C(=O)N(C)C)c2c1,0.3,-1.9,-70.0*,-0.4,2.0
CC(=O)Nc1ccc2c(c1)OCCOCCOc1cc(NC(C)=O)ccc1OCCOCCOCCO2,-0.9,-3.5,-70.2*,-22.7,1.3
C/C(=N\NC(=S)NCc1ccccc1)c1ccc(Br)cc1,0.6,1.2,15.8,5.4,3.7
SMILES,TRHR agonist,D1 potentiator,D1 antagonist,TRHR PAM,D1 agonist
CCOc1ccccc1-n1nnc(-c2nc(-c3ccccc3)no2)c1N,0.3,-3.9,-4.6,5.0,3.5
CCN1CCOC(=O)C1CC(=O)Nc1ccc(Br)cc1 (centres undefined),-3.0,-1.8,0.0,1.9,3.5
O=C(COc1cccc(C(F)(F)F)c1)N1CCN(c2ccc(O)cc2)CC1,0.2,8.7,-3.5,-3.7,6.0
CC1CN(C(=O)COC(=O)COc2ccc(C#N)cc2)CC(C)O1 (centres undefined),-0.2,-3.1,-47.0*,-9.4,-0.9
O=C1OC(CO)CN1Cc1ccccc1 (centres undefined),0.1,3.5,-40.3*,0.5,0.1
Cc1cc(C)nc(/N=C(\N)Nc2ccc(-c3ccccc3)cc2)n1,5.3,-2.0,0.2,-8.8,33.6*
CCOc1ccc(-c2c(C)nn3c(C)c(C(=O)NCCc4ccc(C)cc4)cnc23)cc1OCC,-0.2,-7.3,-18.5,-3.8,3.0
CC(C)C[C@H](N)c1nnc(SCc2ccc(Cl)cc2Cl)o1,-1.9,-0.5,-11.1,29.7,27.2

# Screening data: PubChem BioAssay, National Center for Advancing Translational Sciences (NCATS)
